# Screens from PubChem.
# VCAM1 pot – enhances TNF alpha induced VCAM1 expression in HUVEC | HUVEC TNFa-stimulated VCAM-1 immunofluorescence, high-content imaging; scaled per plate to unstimulated/TNFa-only wells | activation, % at 2 µM | 0.19% of 93,000 active;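 active = activation above the screen mean plus 3 SD, with well images confirming the hit on visual review, cut at about 28% in these data, passing the limit was not always enough; inconclusive = activation above that limit but images do not confirm it; inactive = activation not above that limit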;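 note: signal is the number of cytoplasmic VCAM-1 stained grains per positive cell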
# VCAM1 pot conf – potentiators of TNFa-induced VCAM1 expression, confirmation, imaging, HUVEC, triplicate retest | shares compounds with VCAM1 pot | HUVEC TNFa-stimulated VCAM-1 immunofluorescence imaging | 230 tested, under 10 active | activation, % at 2 µM | AID 1034;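 active = activation above 30% in triplicate retests at 2 µM, then confirmed by visual review of the well images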;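 note: scaled per plate between unstimulated and TNFa-stimulated DMSO control wells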
# Starred values were filed as active, the others as inactive; ? = inconclusive. This is one part of a sample in which hits are shown more often than they occur.
SMILES,VCAM1 pot,others
Cc1nnsc1C(=O)Nc1cccc(Cl)c1Cl,1,
C=CCn1c(SCc2nc3ccccc3c(=O)[nH]2)nnc1-c1cc2cc(Cl)ccc2o1,1,
Cc1c(NC(=O)C(C)Sc2n[nH]c(N)n2)c(=O)n(-c2ccccc2)n1C (stereo unspecified),7,
Cc1nn(-c2ccc(F)cc2)c(Cl)c1/C=C(\CCC(=O)O)c1nc2ccccc2s1,-9,
O=C1CC(c2ccccc2)Cc2nc3ncnn3cc21 (stereo unspecified),-60,
COCCNC(=O)c1ccccc1NC(=O)c1ccccc1N(C)S(=O)(=O)c1ccccc1,32*,VCAM1 pot conf=-5
CCc1ccc(NC(=O)Cn2c(=O)n(CCCC(=O)NCc3ccco3)c(=O)c3ccccc32)cc1,?,VCAM1 pot conf=-16
CC(C)NC(=O)CSc1nnc(-c2ccc(C(C)(C)C)cc2)n1C,?,VCAM1 pot conf=-15
O=C(CCCn1c(=O)c2ccccc2n(CC(=O)NCc2ccco2)c1=O)NCc1ccco1,?,VCAM1 pot conf=-21
COCCNC(=O)C(c1ccc(C)o1)N(C(=O)c1snc(C(N)=O)c1N)c1cc(C)cc(C)c1 (stereo unspecified),-8,
O=Nc1c(O)n(Cc2ccc(Cl)cc2Cl)c2ccccc12,38,
Cn1cnnc1SCC(=O)Nc1ccccc1C(=O)NC1CC1,36*,VCAM1 pot conf=-13
O=C(CSc1nc2ccccc2[nH]1)c1ccc2c(c1)OCO2,3,
COc1ccc(NC(=O)C2CC2)cc1NS(=O)(=O)c1ccc(F)cc1,-2,
CCOC(=O)Cn1c(C)nc2ccccc21,-6,
O=C(N/N=C/c1cc2c(cc1Cl)OCO2)c1ccccn1,1,
CCOC(=O)Cc1csc(NC(=O)c2cccnc2)n1,33,
CN1C(=O)CC(N2CCN(Cc3ccc(Cl)cc3)CC2)C1=O (stereo unspecified),10,
Nc1sccc1C(=O)c1ccccc1,66*,VCAM1 pot conf=-8
Cc1ccc(C2/C(=C(/O)c3ccc(OC(C)C)cc3)C(=O)C(=O)N2CCN2CCOCC2)cc1 (stereo unspecified),-5,
CSCCC(NC(=O)c1ccco1)C(=O)O (stereo unspecified),-14,
Cc1cccc(-n2c(SCc3cc(=O)n4c(C)cccc4n3)nc3[nH]ncc3c2=O)c1,0,
c1ccc(CSc2nnc(-c3ccncc3)o2)cc1,58*,VCAM1 pot conf=-13
Cc1ccccc1-c1nc(CN2CCC(C(=O)NCCCN3CC(C)CC(C)C3)CC2)c(C)o1 (stereo unspecified),-43,
CCC(C)(C)NC(=O)C(OC(=O)c1ccco1)c1ccccc1OC (stereo unspecified),8,
SMILES,VCAM1 pot,others
CC(=O)c1cccc(N(CC(=O)O)S(C)(=O)=O)c1,0,
COCCn1c(SCC(=O)Nc2ccc(Cl)cn2)nc2ccccc21,-7,
Cc1ccc(N(C)C(=O)N2CCN(S(=O)(=O)c3ccc(C)c(C)c3)CC2)cc1,-4,
CN(c1ccccc1C(=O)NCc1ccccn1)S(C)(=O)=O,6,
COc1cccc(/C=N/NC(=O)CC(=O)NCCc2ccc(OC)c(OC)c2)c1,5,
O=C(COC(=O)c1cccnc1Cl)c1cccc(Cl)c1,-3,
O=c1c2ccccc2nc(/C=C/c2ccc([N+](=O)[O-])o2)n1CCCO,-58,
O=C(COc1cccc(C(F)(F)F)c1)Nc1ccc(S(=O)(=O)N2CCCC2)cc1,-17,
O=S(=O)(CCc1nc2ccccc2s1)c1ccc2ccccc2c1,1,
CCc1nnc(NC(=O)CN2CCOCC2)s1,85*,VCAM1 pot conf=-10
CCc1nnc(NC(=O)CSc2nnc(CSc3nc(C)cc(C)n3)o2)s1,-2,
Cc1ccccc1Cn1nnc2c1C(=O)c1ccccc1C2=O,46*,VCAM1 pot conf=-13
CCOC(=O)c1cnn(-c2cc(C)c3ccccc3n2)c1N,-2,
Cc1ccc(N2CCN(C(=O)N3CCCC3)CC2)cc1C,0,
CCC1=NC(c2ccccc2Cl)N(O)C1(C)C (stereo unspecified),-59,
COC(=O)c1ccc(C)c(NC(=O)C2COc3ccccc3O2)c1 (stereo unspecified),-7,
Cn1nc(C(F)(F)F)c(C(=O)Nc2ccc(F)cc2F)c1Sc1ccc(C(F)(F)F)cc1,6,
Cc1nnc(NC(=O)c2cccc(F)c2)s1,3,
CC(Nc1cc(=O)n(C)c(=O)[nH]1)c1ccccc1 (stereo unspecified),-9,
O=C1c2ccccc2-c2nc3ccccc3nc21,2,
CN(C(=O)CSc1nc(-c2ccccc2)cn1N)C(c1ccccc1)c1ccccc1,-3,
O=C(CSc1nnc2c3cc(F)ccc3nc(-c3ccccc3)n12)N1CCOCC1,-14,
CC(=O)c1ccc(N2CCN(S(=O)(=O)c3cccc(S(=O)(=O)N4CCOCC4)c3)CC2)cc1,-8,
CCCC(C(=O)NC1CCCC1)N(CCCN1CCOCC1)C(=O)c1snc(C(N)=O)c1N (stereo unspecified),-78,
O=S(=O)(NCCc1ccncc1)c1cc(Br)ccc1F,-12,
SMILES,VCAM1 pot,others
O=C(CCc1ccccc1)Nc1ccc(N2CCOCC2)c(Cl)c1,-5,
CC1CCCN(CC(=O)Nc2ccc(S(=O)(=O)NC3CCCCC3)cc2)C1 (stereo unspecified),-7,
CSc1cc(C)n(-c2ccccc2)c(=S)c1C(C)=O,72*,VCAM1 pot conf=-16
OC1(c2cccc(C(F)(F)F)c2)CCN(c2ncnc3c2[nH]c2ccc(F)cc23)CC1,-54,
COc1ccc(OC)c(-n2c(C)ccc2-c2ccc(S(C)(=O)=O)cc2)c1,-4,
Cc1ccc(N2C(=O)c3ccc(C(=O)N4CCN(c5cccc(C)c5C)CC4)cc3C2=O)cc1,-17,
CS(=O)(=O)N(Cc1ccco1)Cc1ccccc1Cl,2,
Cn1cnnc1SCCNS(=O)(=O)c1ccccc1,7,
Nc1nonc1-n1nnc(C(=O)O)c1-c1cccs1,-18,
Cc1cccc(-c2nnc(SCCOc3ccc4c(C)cc(=O)oc4c3)o2)c1,-1,
Cc1cc(C(F)(F)F)nn1CC(=O)Nc1ccc(Br)c2cccnc12,-6,
Cc1ccc(SCc2nc(-c3cccnc3)no2)cc1,-51,
O=C(Nc1ccc(N2CCOCC2)c(Cl)c1)c1cccnc1,56*,VCAM1 pot conf=-12
CC(C)Cn1c(SCC(=O)NC(=O)NC2CCCC2)nc2ccccc21,-8,
CC(OC1=CC(=O)CCC1)C(=O)c1ccccc1 (stereo unspecified),4,
COc1ccc2oc(=O)c(C(=O)N3CCN(c4ccccc4)CC3)cc2c1,83*,VCAM1 pot conf=-9
CCCCCn1nc(C)c2c(C)cc(=O)[nH]c21,17,
CCCCOc1ccc(C2(C(=O)O)CCCC2)cc1,-4,
CCOC(=O)Nc1nc(-c2ccccc2)c(C(=O)c2ccccc2)s1,-78,
CC(=O)NC(Cc1ccccc1)C(=O)N1CCN(C(=O)c2cccs2)CC1 (stereo unspecified),-7,
Cc1n[nH]c(=S)c2nn(-c3ccccc3F)c(C)c12,55*,VCAM1 pot conf=-12
CC(C)(C)C(=O)NC(NC(=S)Nc1sc2c(c1C#N)CCCC2)C(Cl)(Cl)Cl (stereo unspecified),3,
Cc1cccc(CCNC(=O)CN(C)S(=O)(=O)c2ccc3c(c2)c(=O)n(C)c(=O)n3C)c1,-1,
COC(=O)C(CC(C)C)NC(=O)c1ccc(F)cc1 (stereo unspecified),8,
CC1=C([N+](=O)[O-])C(c2cccc(Br)c2)C2=C(N1)c1ccccc1C2=O (stereo unspecified),-93,
SMILES,VCAM1 pot,others
CC(=O)N(CC1CCCO1)c1nnc(-c2ccccn2)s1 (stereo unspecified),5,
O=C(Cn1cnc2ccccc2c1=O)N1CCN(Cc2ccccc2)CC1,-5,
COC(=O)c1sc(=S)n(-c2cccc(Cl)c2)c1N,-8,
CCOC(=O)c1sc(NC(=O)/C=C/c2cnn(CC)c2C)c(C(=O)OCC)c1C,-1,
Cc1cc(S(=O)(=O)N2CCCC2)ccc1OCC(=O)NCc1ccco1,8,
Cc1nc2sc(C(c3cccc(F)c3)N3CCCC(C)C3)c(O)n2n1 (stereo unspecified),-2,
